Marburg entry inh: Marburg virus entry inhibition | Marburg virus pseudotyped entry inhibition, cell reporter | Potency, µM (titrated, usually from 37.8 µM), without a hit: at the highest dose activity change, negative = inhibition, actives largely listed as inhibitors | 1.8% of 300,000 active | AID 540276; calls by dose curve; tested in HEK293 cells; note: potency is the fitted concentration of half-maximal effect; % is set by controls: 0 for no effect and ±100 for the full control effect
Pf growth 96h: P. falciparum growth inhibition at 96 hours; Potency, µM (series often up to 28.7 µM), without a hit: at the highest dose activity change, negative = inhibition, hits mostly inhibitors; 6.9% of 320,000 active; P. falciparum luciferase reporter growth, 96 h; note: potency is the fitted concentration of half-maximal effect; % is set by controls: 0 for no effect and ±100 for the full control effect
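96 h incubation, 37 C, 5% CO2, of luciferase-reporter P. falciparum-infected RBCs (2% hematocrit, 0.05% parasitemia final) with test compounds; endpoint luminescence.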
Cycloheximide cs: affects cycloheximide protein synthesis inhibition readout, counter-screen. cell reporter, cycloheximide protein synthesis inhibition counterscreen. max response, %. 12% of 300,000 active. AID 2314; in the data active = max response mostly above about 13%, no sharp cut-off; inactive = mostly below about 14%; note: read at 38.3 µM for the half of the compounds with a filed dose; 0% is about no effect
Pf growth 48h: inhibits P. falciparum growth in the first generation, 48 h; 5.9% of 310,000 active; P. falciparum luciferase growth in erythrocytes, 48 h; Potency, µM (titrated, usually from 28.7 µM), for the others: at the top dose activity change, negative = inhibition, actives largely listed as inhibitors; note: potency is the fitted concentration of half-maximal effect; % is set by controls: 0 for no effect and ±100 for the full control effect
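Erythrocytes infected with P. falciparum carrying an integrated firefly luciferase reporter (2% hematocrit, 0.1% parasitemia final) were exposed to compounds in RPMI 1640 with 0.5% Albumax at 37 C, 5% CO2. Growth inhibition was scored as reduced luminescence.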
LASV entry inh: Lassa virus entry inhibition. Lassa virus pseudotype entry inhibition, cell reporter. Potency, µM (highest dose often 37.9 µM), for the others: at the top dose activity change, negative = inhibition, hits mostly inhibitors. 1.2% of 300,000 active; calls by dose curve; tested in HEK293 cells; note: potency is the fitted concentration of half-maximal effect; % is set by controls: 0 for no effect and ±100 for the full control effect; nearly all actives have a fitted effect of over 50% in size
Shiga toxin inh: blocks Shiga toxin action in Vero cells. Vero cells, Shiga toxin protein synthesis inhibition reporter. inhibition, % at 38.7 µM. 9.2% of 290,000 active. AID 2315; in the data active = inhibition mostly above about 28%, no sharp cut-off; inactive = mostly below about 43%; note: 0% is about no effect
Numbers without * were called inactive; i = inactive; ? = inconclusive; . = not tested or not shown; + = active, no number; [ ] = dose if it differs, or a comment. Shown are actives, neighbours in structure and some others; about 19% of the full set was active somewhere. Unless noted, calls come from the whole dose curve; as a rule, active = well fitted inhibition curve with a large enough effect; inconclusive = small, poorly fitted or top-dose-only effect, or another doubt; inactive = no such curve, though single readings can be large or run the other way.

SMILES	Marburg entry inh	Pf growth 96h	Cycloheximide cs	Pf growth 48h	LASV entry inh	Shiga toxin inh
CCOc1ccc(-n2c(=O)cc(N3CCN(c4ccccc4)CC3)[nH]c2=O)cc1	3%	?	9	-13%	14%	-11
COc1ccccc1/C=C1/C(=N/O)C2CCN1CC2	22%	-4%	1	12µM*	?	-5
COc1ccc(/C=C2\SC(N3CCCCC3)=NC2=O)cc1	.	20%	22*	?	.	21
CCOC(=O)c1c(C)n(CC)c2c1cc(O)c1ccccc12	?	6%	-2	-34%	7%	-1
COc1ccc(NC(=S)N/C(=N/S(=O)(=O)c2ccc(C)cc2)c2ccccc2)cc1	.	42%	34*	154%	.	61*
Clc1ccc(-c2nc3ncccn3c2Cl)cc1	?	37%	31	i	3%[46.1 µM]	51
CC(Nc1c([N+](=O)[O-])c(=O)oc2ccccc12)C(Cl)c1ccccc1 (centres undefined)	?	20%	-4	-7%	-10%	-13
COc1cccc2sc(=NC(=O)CS(=O)(=O)c3ccc(F)cc3)n(C)c12	-4%	29%	.	27%	-1%	.
CNC(=O)Nc1ccc2nc(C)oc2c1	.	32%	5	14%	.	5
O=c1[nH]c(=O)n(Cc2ccco2)c(O)c1/C=N/N1CCCCCC1	-1%	?	-2	22%	-1%	5
COCc1cc(=O)[nH]c(Nc2nc(C)c3ccccc3n2)n1	3%	0%	-2	.	6%	-19
COC(=O)C1=C(c2cccc(OCc3ccccc3)c2)C[C@@H]2CC[C@H]1N2C(=O)NCCOc1ccccc1Cl	.	?	.	13µM*	.	.
Cc1ccc(N(Cc2ccc([N+](=O)[O-])cc2)C(=O)c2ccco2)cc1C	0%	-100%	-2	-8%	-7%	-5
O=C(COc1ccccc1Cl)Nc1cccc(S(=O)(=O)NC2=NCCCCC2)c1	?	?	.	?	-5%[46.1 µM]	.
COC(=O)c1ccccc1NC(=O)CSc1nncn1C	3%[46.1 µM]	-4%	3	12µM*	12%[46.1 µM]	4
C[C@H]1O[C@@H](n2cc(F)c(=O)[nH]c2=O)[C@H](O)[C@@H]1O	?	0%	.	-6%	.	.
CCOC(=O)COc1cc2c(C(=O)OCC)c(C)oc2cc1Br	9%	20%	-4	-3%	-11%	-10
Cc1ccccc1NS(=O)(=O)c1ccc(C(=O)NCCCN2CCOCC2)cc1	-15%	-4%	.	-2%	3%	.
Cc1ccc(NC(=O)C2OCCc3ccccc32)cc1 (centres undefined)	?	48%	40*	46%	14%	79*
C#CCOCCOCCOCCNc1nc(N2CCN(C(=O)[C@H]([C@@H](C)CC)n3cc([C@@H](N)CO)nn3)CC2)nc(N2CCN(C(=O)[C@H]([C@@H](C)CC)n3cc([C@@H](N)Cc4ccc(O)cc4)nn3)CC2)n1	.	-24%	5	?	.	-9
Cc1cccc(Cn2c(=O)c3c(nc4n3CCN4Cc3ccco3)n(C)c2=O)c1	-2%	5.9µM*	10	9.3µM*	7%	-3
Cc1ccc(/C=N/NC(=O)c2cccnc2)o1	?	?	6	-7%	11%[46.1 µM]	-8
CCOc1ccc(CN(C)CC(=O)NCc2ccccc2Cl)cc1	28%[46.1 µM]	?	12	30%	16%	36*
O=C1NC2=C(C(=O)CCC2)C(c2ccccc2Cl)N1 (centres undefined)	3%[46.1 µM]	2.9µM*	-6	-20%[0.00184 µM]	-5%[46.1 µM]	-6
COc1ccc(C(=O)NCC(c2cccs2)N2CCc3ccccc32)c(OC)c1 (centres undefined)	-22%	5.2µM*	.	10µM*	?	.
SMILES	Marburg entry inh	Pf growth 96h	Cycloheximide cs	Pf growth 48h	LASV entry inh	Shiga toxin inh
CC(=O)N1CC(C)Oc2ccc(S(=O)(=O)NC(CC(=O)O)c3cc(C)ccc3C)cc21 (centres undefined)	.	12µM*	-1	0%	.	-3
O=c1oc2ccccc2c(O)c1CN1CCCCC1	?	15µM*	-3	35%	8%	9
Clc1ccc(-c2cc(CSc3cccc(Cl)c3)on2)cc1	6%	4%	-1	84%	6%	3
OCCNc1nc(Nc2ccc(O)cc2)nc2ccccc12	.	5.2µM*	-3	1.7µM*	.	-5
COc1ccc(-c2nnc(SCC#CCO)o2)cc1OC	-20%	11%	-2	6%	-18%	12
N#Cc1cn(C2OC(CO)C(O)C2O)c2ncnc(N)c12 (centres undefined)	?	.	.	.	0.63µM*	.
COc1ccc(C(c2nnnn2CC2CCCO2)N2CCC(C(N)=O)CC2)cc1 (centres undefined)	?	-17%	-2	10%	0%	-2
O=C(/C=C/c1ccc(Br)cc1)NC(=S)N1CCOCC1	3%[46.1 µM]	34%	54*	29%	9%[46.1 µM]	67*
CN1CCN(Cc2cc(=O)n3ccsc3n2)CC1	6%[46.1 µM]	?	1	-5%	-5%[46.1 µM]	-21
CC(=O)O[C@@]12CO[C@@H]1C[C@H](O)[C@@]1(C)C(=O)[C@H](O)C3=C(C)[C@@H](OC(=O)[C@H](O)[C@@H](NC(=O)c4ccccc4)c4ccccc4)C[C@@](O)([C@@H](OC(=O)c4ccccc4)C12)C3(C)C (some centres undefined)	.	0.074µM*	-1	0.074µM*	.	-7
Cc1onc(-c2c(F)cccc2Cl)c1C(=O)Nc1cccc2nsnc12	?	?	-4	?	?	-4
O=S1(=O)C=C(SCc2ccc(Cl)c(Cl)c2)Nc2ccccc21	?	?	7	?	?	-12
COc1ccc(Oc2nc(-c3ccncc3)nc3ccccc23)cc1	?	?	9	?	-11%	-1
CCOC(=O)c1c(C)oc2c1c(C=NCc1ccccn1)c(O)c1ccccc12	?	?	29*	2.1µM*	14µM*	47*
CC(=O)Oc1ccc2occ(C(=O)c3cccs3)c2c1	12%	34%	37*	.	?	67*
Cc1ccc(/C=N/Nc2cccc3cccnc23)c(O)c1	?	190%	28*	0%	?	48
Cc1ccc2oc(Nc3nc(C)cc(C)n3)nc2c1	6%[46.1 µM]	44%	11*	50%	4%	31
Cc1c(C)c2cc(Cl)c(O)c(CN3CCC[C@@H](C)C3)c2oc1=O	0%	.	.	.	.	.
CC(C)CC(=O)N1CCN(c2ccc(NC(=O)c3ccco3)cc2)CC1	12%	9.3µM*	-1	?	-1%	2
O=C(CC1C(=O)NCCN1Cc1ccccc1)NCCN1CCCCC1=O (centres undefined)	.	43%	6	19%	.	-2
Cc1ccccc1NC(=O)c1ccc(CN2CCc3ccccc3C2)cc1	-10%	-27%	2	-24%	-7%	-2
CC(C)CCN(Cc1ccco1)S(=O)(=O)c1csc(C(N)=O)c1	.	-21%	-2	7%	.	-9
Cc1ccc(/C=N/NC(=O)C(O)c2ccccc2)o1 (centres undefined)	17%[46.1 µM]	25%	5	-3%	5%[46.1 µM]	26

Screening data: PubChem BioAssay, National Center for Advancing Translational Sciences (NCATS)
